Vaccinia Venus: vaccinia inhibition (Venus reporter); Vaccinia virus Venus reporter expression, fluorescence; Potency, µM (top dose mostly 36.5 µM), for inactives: top-dose activity change, negative = inhibition, most hits filed as inhibitors; 330,000 tested, 0.46% active; calls by dose curve; tested in A549 cells; note: potency is the fitted concentration of half-maximal effect; nearly all actives have a fitted effect of over 30% in size
HCV inh: blocks hepatitis C virus; Huh7.5.1 HCVcc-Cre infection, luciferase reporter, 44 h; Potency, µM (top dose mostly 41.8 µM), for the others: at the highest dose activity change, negative = inhibition, usual class: inhibitors; 340,000 tested, 3.4% active; note: potency is the fitted concentration of half-maximal effect
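Seed cells (1,000/well) for 4 h; treat with compound and infect with HCVcc-Cre, moi about 0.5. Incubate 44 h, then detect luciferase activity.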
Vaccinia mCherry: inhibitors of vaccinia virus infection (mCherry reporter signal); AID 720579; Vaccinia virus mCherry reporter infection, fluorescence; 310,000 tested, 0.63% active; Potency, µM (top dose mostly 36.5 µM), for the others: at the highest dose activity change, negative = inhibition, usual class: inhibitors; calls by dose curve; tested in A549 cells; note: potency is the fitted concentration of half-maximal effect; nearly all actives have a fitted effect of over 35% in size
Sm TGR block: blocks Schistosoma mansoni thioredoxin glutathione reductase | Q962Y6 | purified TGR, DTNB reduction, TNB absorbance 405 nm | Potency, µM (titrated, usually from 114 µM), for inactives: at the highest dose activity change, negative = inhibition, actives largely listed as inhibitors | 360,000 tested, 3% active; note: potency is the fitted concentration of half-maximal effect; nearly all actives have a fitted effect of over 60% in size
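TGR 20 nM + NADPH 100 uM (dispensed conc.), cpd preinc 15 min RT; start with NADPH (500 uM addition) then DTNB (15 mM addition). Kinetic TNB absorbance, 405 nm filter. Four-parameter Hill fit across titration.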
HCMV antiviral: inhibitors of human cytomegalovirus | HFF cells, HCMV-luciferase reporter, 72 h; hits give low values | activity change, negative = inhibition, % at 57.5 µM | 410,000 tested, 4.5% active | AID 1259415; in the data active = activity change below about -60%; inconclusive = no clear call, values can overlap the other calls; inactive = above about -39%
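Cell-based, HFFs, 1000 cells/well, 16 h 37C; cpds in DMSO + HCMV-luc, MOI 1 PFU/cell; 72 h 37C; OneGlo luminescence after 5 min RT; norm. to buffer vs Salinomycin 10uM.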
FMDV inh: foot and mouth disease virus antiviral activity | FMDV antiviral cell-based qHTS | Potency, µM (series often up to 57.9 µM), for the others: top-dose activity change, negative = inhibition, usual class: inhibitors | 410,000 tested, 1.2% active | AID 1159524; calls by dose curve; tested in HEK293T cells; note: read-out not given here; potency is the fitted concentration of half-maximal effect; nearly all actives have a fitted effect of over 45% in size
Starred values were filed as active, the others as inactive; i = inactive; ? = inconclusive; . = no result given; [ ] = another dose, or the depositor's remark. Shown are actives, neighbours in structure and some others; about 9.3% of the full set was active somewhere. Unless noted, calls come from the whole dose curve; as a rule, active = well fitted curve in the direction sought with a large enough effect; inconclusive = small, poorly fitted or top-dose-only effect, or another doubt; inactive = no such curve, though single readings can be large; an effect the other way counts as inactive or inconclusive. % is set by controls: 0 for no effect and ±100 for the full control effect.

SMILES | Vaccinia Venus | HCV inh | Vaccinia mCherry | Sm TGR block | HCMV antiviral | FMDV inh
COc1cc(/C=C2\SC(=O)N(CCN)C2=O)ccc1OS(=O)(=O)c1cc(C)ccc1C | -24% | 13µM* | -28% | 4% | ? | ?
Cc1nc(NC(=O)/C=C/c2ccccc2)sc1C(=O)N(C)C | -24% | 21% | i | -5% | 43 | 36%
CCN(CC)CCn1c(=N)n(CC(O)c2ccco2)c2ccccc21 (configuration not stated) | -15% | -23% | -3% | -1% | -32 | 1%
CCOc1ccc(C(=O)Oc2cc(C)[nH]c(=O)c2[N+](=O)[O-])cc1 | -1% | 15% | i | -15% | -16 | -18%
Cc1ccccc1NC(=O)CSCCN1C(=O)c2ccccc2C1=O | -14% | 5% | -6% | -8% | 31 | -8%
O=C(CSc1nnc(-c2ccccc2)o1)N1CCN(c2ccccc2)CC1 | . | 10% | . | 0% | -13 | 3%
O=C(CSc1nnnn1C1CC1)N1CCN(Cc2ccccc2F)CC1 | . | 2% | . | -2% | -69* | -12%
Cc1c(O)ccc2c(CN3CCN(Cc4ccccc4)CC3)cc(=O)oc12 | . | -7% | . | 5% | -62* | ?
O=[N+]([O-])c1ccc(N(CCO)CCO)c2c1no[n+]2[O-] | 84% | . | ? | . | -99* | ?
COc1ccc(-c2nnc(SCC(=O)OC3CCCCC3)o2)cc1OC | . | -7% | . | -16% | 6 | 1%
CN1CCN(c2nc(-c3ccncc3)nc3ccccc23)CC1 | -29% | ? | -5% | -6% | -21 | -15%
Cc1ccccc1CN(CC(=O)Nc1cccc([N+](=O)[O-])c1)S(=O)(=O)c1ccc(Cl)cc1 | ? | ? | ? | 8% | -37 | 40µM*
O=C(O)CCc1ccc(-c2ccc(F)cc2)n1NC(=O)c1ccco1 | -16% | 14% | . | 40µM* | -30 | -6%
CN(C)S(=O)(=O)c1cccc(CSCc2cccc(S(=O)(=O)N(C)C)c2)c1 | -8% | 2.2µM* | -4% | -11% | -92* | ?
Cc1noc(C)c1-c1ccc2ncnc(NCc3cccc(-c4ccccc4)c3)c2c1 | . | . | . | 0% | . | .
O=C(NC1CCCC1)c1ccc(CS(=O)Cc2ccccc2Cl)o1 (configuration not stated) | . | -22% | . | 32µM* | 0 | 19%
O=C(Cn1ncc2c3ccccc3n(Cc3ccccc3)c2c1=O)NCCCN1CCCC1=O | -7% | -3% | i | -20% | -67* | -18%
COc1ccccc1Nc1ncc(-c2cccs2)s1 | 1% | -10% | . | 8% | 138 | 18%
Cc1ccc(S(=O)(=O)N2CCOCC2)cc1NC(=O)Cn1ccsc1=N | -14% | 10% | . | -22% | -16 | -13%
CCCCN(CCCC)S(=O)(=O)c1ccc(NC(=O)CN2CCOCC2)cc1 | . | -3% | . | -1% | -15 | -2%
CC(=O)Nc1ccc2c3c(cccc13)CC2 | . | -15% | . | . | 44 | 27%
O=C(CSc1nccn1-c1ccc(F)cc1)NCc1ccc(F)cc1 | -11% | 23% | i | 10% | 15 | -2%
COC(=O)c1ccccc1NC(=O)[C@@H]1CCC(=O)N1C1OC(=O)c2c1ccc(OC)c2OC (some centres not stated) | 14% | -5% | -1% | 4% | 19 | -11%
Oc1ccc(C[C@H]2CN([C@@H](Cc3ccccc3)CN3CCC[C@@H]3CN3C(=S)NC[C@@H]3Cc3ccccc3)C(=S)N2CC2CCCCC2)cc1 | -11% | . | 6% | . | -7 | -17%
FC(F)(F)c1cnc(NNC(=S)Nc2ccc(Cl)cc2)c(Cl)c1 | ? | ? | ? | -13% | -99* | -26%
SMILES | Vaccinia Venus | HCV inh | Vaccinia mCherry | Sm TGR block | HCMV antiviral | FMDV inh
CC(C)[C@H](NC(=O)[C@@H]1CSC2c3ccccc3C(=O)N21)C(=O)NCc1ccncc1 (some centres not stated) | -6% | 6% | -11% | -11% | -11 | 22%
COc1ccccc1N1CCN(Cc2ccco2)CC1 | . | 9% | . | -32% | 69 | 13%
O=C(NC1CCCc2c1cnn2-c1cc(F)cc(F)c1)c1ccncc1 (configuration not stated) | . | ? | . | 0% | -22 | 0%
Cc1ccc(-c2nc(CN(CC3CCC3)CC3CCCO3)c(C)o2)s1 (configuration not stated) | -4% | ? | i | 56µM* | ? | -12%
CCCCNC(=O)N1CCN(c2ncccn2)CC1 | . | 19% | . | . | 1 | -4%
CCN(CC)S(=O)(=O)c1ccc(OC)c(NC(=O)c2ccc(N3CCCC3=O)cc2)c1 | . | -10% | . | -3% | -17 | 6%
COc1ccc(OC)c(C(=O)N2CCCC(Nc3ccc(F)cc3)C2)c1 (configuration not stated) | -8% | -9% | -18% | 0% | 97 | 0%
COc1ccc(-c2cc(=O)c3c(OC)c(OC)c(OC)c(OC)c3o2)cc1 | -10% | 10µM* | -18% | . | 21 | 0%
CC(=O)Nc1ccc(-c2ccnc3c2CC(C(=O)NCc2ccccc2)O3)cc1 (configuration not stated) | ? | . | -15% | . | -64* | -20%
COc1cc2c(c(OC)c1OC)C(=O)CC2 | 17% | 20% | i | -9% | 24 | 8%
COc1ccc(-c2nnc3n(CCc4ccccc4)c(=O)c4ccccc4n23)c(OC)c1 | -3% | 10% | -11% | -3% | 72 | 28µM*
c1ccc(C(c2ccccc2)N2CCN(Cc3nc(-c4cnccn4)no3)CC2)cc1 | . | -8% | . | 25µM* | 12 | -28%
COc1cccc(C(C)NC(=O)Nc2ccccc2Cl)c1 (configuration not stated) | . | -28% | . | . | -64* | -13%
Cc1ccc(Cl)cc1NC(=O)OCCN(C)C(=O)Nc1cc(Cl)ccc1C | . | . | . | . | -32 | .
O=C(c1ccc2c(=O)n(CCc3ccccc3)c(=O)[nH]c2c1)N1CCN(c2ccc(Cl)cc2)CC1 | -30% | . | -28% | -3% | -30 | 16µM*
